Assay results taken from PubChem BioAssay AID1159580 (chemical genetic matrix, 2015).
The campaign covered roughly 5,500 compounds. About 2,000 (36%) were called active. Roughly 18% stayed inconclusive and do not appear here. Rule as the data show it: active = normalized growth mostly below about 0.91 (no sharp cut-off); inconclusive = no clear call, values can overlap the other calls; inactive = mostly above about 0.92. This is one part of the list.

Assay: chemical genetic growth profiling, strain panel (AID 1159580);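 also: tested at 20 µM; growth read once vehicle control cultures reached saturation at 30 °C; 1 = growth at the plate median or of vehicle wells; lower values mean less growth of the strain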
Conditions: S. cerevisiae deletion strains, growth OD
[1] = locus YAL013W, strain DEP1, stronger effect = lower value
[2] = locus YAL040C, strain CLN3, stronger effect = lower value
[3] = locus YCL061C, strain MRC1 (second series), stronger effect = lower value
[4] = locus YDR363W, strain ESC2, stronger effect = lower value
[5] = locus YER002W, strain NOP16, stronger effect = lower value
[6] = locus YMR263W, strain SAP30, stronger effect = lower value
[7] = locus YMR307W, strain GAS1, stronger effect = lower value
[8] = locus YNL153C, strain GIM3, stronger effect = lower value
[9] = locus YNL175C, strain NOP13, stronger effect = lower value
[10] = locus YNL197C, strain WHI3, stronger effect = lower value
[11] = locus YNL224C, strain SQS1, stronger effect = lower value
[12] = locus YNL322C, strain KRE1, stronger effect = lower value
[13] = locus YOR083W, strain WHI5 (second series), stronger effect = lower value
[14] = locus YPL055C, strain LGE1, stronger effect = lower value
[15] = locus YPL241C, strain CIN2, stronger effect = lower value
[16] = locus YDR150W, strain NUM1, stronger effect = lower value
[17] = locus YGR078C, strain PAC10, stronger effect = lower value

Measured: normalized growth

NCC1(CC(=O)O)CCCCC1
inactive: [1] 1 | [2] 0.991 | [3] 1.01 | [4] 0.995 | [5] 1.01 | [6] 0.999 | [7] 0.99 | [8] 1.02 | [9] 1.01 | [10] 1.01 | [11] 1.02 | [12] 0.998 | [13] 0.977 | [14] 0.999

C[N+]1(C)C2CCC1CC(OC(=O)c1c[nH]c3ccccc13)C2 (centres undefined)
inactive: [1] 1.02 | [2] 1.06 | [3] 0.996 | [4] 1 | [5] 0.974 | [6] 0.997 | [7] 1.01 | [9] 0.973 | [10] 1.01 | [11] 1.02 | [12] 1 | [13] 0.978 | [14] 1 | [15] 1

CSC(=N)N
inactive: [2] 0.992 | [3] 1.01 | [16] 1.01 | [4] 1.02 | [5] 0.984 | [17] 1.01 | [7] 1.01 | [8] 1.01 | [9] 1.01 | [10] 1 | [11] 1 | [13] 1.01 | [15] 1.01

CCSC(=N)N
inactive: locus YAL021C, strain ccr4, stronger effect = lower value 1.03 | locus YAL026C, strain drs2, stronger effect = lower value 1.01 | locus YAL030W, strain snc1, stronger effect = lower value 1.01 | locus YBL061C, strain skt5, stronger effect = lower value 1.02 | locus YBR009C, strain hhf1, stronger effect = lower value 1.01 | locus YBR023C, strain chs3, stronger effect = lower value 1.02 | locus YBR171W, strain sec66, stronger effect = lower value 1.02 | locus YBR231C, strain swc5, stronger effect = lower value 1.01 | locus YBR279W, strain paf1, stronger effect = lower value 1.01 | locus YCL011C, strain gbp2, stronger effect = lower value 1.02 | locus YCL016C, strain dcc1, stronger effect = lower value 1.01 | [3] 1 | locus YCL061C, strain MRC1, stronger effect = lower value 1.01 | locus YCL069W, strain vba3, stronger effect = lower value 1.01 | locus YCR088W, strain abp1, stronger effect = lower value 1.02 | locus YDL005C, strain med2, stronger effect = lower value 1.03 | locus YDL040C, strain nat1, stronger effect = lower value 1.02 | locus YDR001C, strain nth1, stronger effect = lower value 1.01 | locus YDR069C, strain doa4, stronger effect = lower value 1.01 | locus YDR137W, strain rgp1, stronger effect = lower value 1.01 | [16] 1.01 | locus YDR159W, strain sac3, stronger effect = lower value 1.05 | locus YDR195W, strain ref2 1.01 | locus YDR297W, strain sur2, stronger effect = lower value 1.02 | locus YDR334W, strain swr1, stronger effect = lower value 1.01 | locus YDR335W, strain msn5, stronger effect = lower value 1.02 | [4] 1.01 | locus YDR392W, strain spt3, stronger effect = lower value 0.975 | locus YEL003W, strain gim4, stronger effect = lower value 1.01 | locus YEL037C, strain rad23, stronger effect = lower value 1.01 | locus YEL061C, strain CIN8 (second series), stronger effect = lower value 1.01 | [5] 0.999 | locus YER015W, strain faa2, stronger effect = lower value 1.01 | locus YER016W, strain bim1, stronger effect = lower value 1.02 | locus YER111C, strain swi4, stronger effect = lower value 1.02 | locus YER155C, strain BEM2 (second series), stronger effect = lower value 1.05 | locus YFR010W, strain ubp6, stronger effect = lower value 1.01 | locus YGL167C, strain pmr1, stronger effect = lower value 1.03 | locus YGL173C, strain kem1, stronger effect = lower value 1.01 | locus YGL227W, strain vid30, stronger effect = lower value 1.02 | locus YGL240W, strain doc1, stronger effect = lower value 1.02 | locus YGL253W, strain hxk2, stronger effect = lower value 1.02 | [17] 1.02 | locus YGR229C, strain SMI1, stronger effect = lower value 1.04 | locus YHR013C, strain ard1, stronger effect = lower value 1 | locus YHR027C, strain rpn1, stronger effect = lower value 1.02 | locus YHR142W, strain chs7, stronger effect = lower value 1.03 | locus YJL092W, strain hpr5, stronger effect = lower value 1.01 | locus YJL095W, strain BCK1 (second series), stronger effect = lower value 1.01 | locus YJL115W, strain asf1, stronger effect = lower value 1.02 | locus YJL129C, strain trk1, stronger effect = lower value 1.04 | locus YJL154C, strain vps35, stronger effect = lower value 1.01 | locus YJL164C, strain tpk1, stronger effect = lower value 1.01 | locus YJL166W, strain qcr8, stronger effect = lower value 1.02 | locus YJL187C, strain SWE1, stronger effect = lower value 1.01 | locus YKL160W, strain elf1, stronger effect = lower value 1.02 | locus YKR026C, strain gcn3, stronger effect = lower value 1.01 | locus YKR091W, strain srl3, stronger effect = lower value 1.01 | locus YLL001W, strain dnm1, stronger effect = lower value 1.02 | locus YLL026W, stronger effect = lower value 1.01 | locus YLL041C, strain sdh2, stronger effect = lower value 1.02 | locus YLR027C, strain aat2, stronger effect = lower value 1.01 | locus YLR221C, strain rsa3, stronger effect = lower value 1.01 | locus YLR258W, strain gsy2, stronger effect = lower value 1.01 | locus YLR262C, strain YPT6 (second series), stronger effect = lower value 1.02 | locus YLR320W, strain mms22, stronger effect = lower value 1.03 | locus YLR342W, strain FKS1, stronger effect = lower value 1.02 | locus YLR357W, strain rsc2, stronger effect = lower value 1.01 | locus YLR370C, strain arc18, stronger effect = lower value 1.02 | locus YLR384C, strain iki3, stronger effect = lower value 1.02 | locus YML120C, strain ndi1, stronger effect = lower value 1.01 | locus YMR058W, strain fet3, stronger effect = lower value 1.02 | locus YMR125W, strain sto1, stronger effect = lower value 1.01 | locus YMR129W, stronger effect = lower value 1.02 | locus YMR205C, strain PFK2, stronger effect = lower value 0.998 | locus YMR231W, strain pep5, stronger effect = lower value 1.01 | [6] 1.01 | [7] 1.03 | locus YNL071W, strain lat1, stronger effect = lower value 1.02 | [8] 1.03 | [9] 0.988 | [10] 0.992 | locus YNL209W, strain ssb2, stronger effect = lower value 1.01 | [11] 1.01 | locus YNL248C, strain rpa49, stronger effect = lower value 1.02 | locus YNL322C, strain KRE1 (second series), stronger effect = lower value 1.02 | [12] 1.01 | locus YNR049C, strain mso1, stronger effect = lower value 1.01 | locus YOR001W, strain rrp6, stronger effect = lower value 1.02 | locus YOR070C, strain gyp1, stronger effect = lower value 1.01 | locus YOR080W, strain dia2, stronger effect = lower value 1.03 | [13] 0.995 | locus YOR083W, strain WHI5, stronger effect = lower value 1.03 | locus YOR106W, strain vam3, stronger effect = lower value 1.04 | locus YOR265W, strain rbl2, stronger effect = lower value 1.01 | locus YOR270C, strain vph1, stronger effect = lower value 1.07 | locus YOR290C, strain snf2, stronger effect = lower value 0.96 | locus YPL051W, strain arl3, stronger effect = lower value 1.02 | locus YPL078C, strain atp4, stronger effect = lower value 1.02 | locus YPL106C, strain sse1, stronger effect = lower value 1.04 | locus YPL240C, strain hsp82, stronger effect = lower value 1.02
active: [2] 1.12 [resistant] | [14] 1.17 [resistant]
